Assay results: ChEMBL document CHEMBL1157539, “Thousands of chemical starting points for antimalarial lead identification” (Nature, 2010)

Test system: Plasmodium falciparum
Assay: GSK_TCMDC: Inhibition of Plasmodium falciparum 3D7 in whole red blood cells, using parasite LDH activity as an index of growth. Test compounds present at 2uM
Type: functional

**Q.** For `CCCCN(Cc1cnccc1-c1ccc(Br)cc1)c1ccc(C(O)(C(F)(F)F)C(F)(F)F)cc1.O=C(O)C(F)(F)F`, which Inhibition is on record?
**A.** 87%

**Q.** With `Cc1c(N)ccc2[nH]c(-c3ccc(N)cc3)nc12` as the compound, how does the Inhibition read?
**A.** 97%

**Q.** `Cc1cc(I)ccc1Nc1nc2nonc2nc1Nc1ccc(I)cc1C` was tested. Which Inhibition did it give?
**A.** 100%

**Q.** For `C/C=C/COc1ccc(-c2c(C)[nH]c(C)c(Cl)c2=O)cc1`, which Inhibition is on record?
**A.** 97%

**Q.** For `O=C(NC1CCN(c2ccnc3cc(Cl)ccc23)C1)c1ccc(F)cc1F.O=C(O)C(F)(F)F` (configuration not stated), which Inhibition is on record?
**A.** 100%

**Q.** For `C#C[C@H]1O[C@@H](n2cnc3c(Nc4cc(Br)cc(C(F)(F)F)c4)ncnc32)[C@H](O)[C@@H]1O`, which Inhibition is on record?
**A.** 94%

**Q.** `CC(C)C[C@H]1C(=O)N[C@H](C2Cc3ccccc3C2)C(=O)N1[C@@H](C(=O)Nc1ccccc1OCc1ccccc1)c1ccc(F)cc1F` was tested. Which Inhibition did it give?
**A.** 90%

**Q.** `CCOc1ccc(C=CC(=O)Nc2ccc3nc(N4CCN(C)CC4)cc(C)c3c2)cc1OC` was tested. Which Inhibition did it give?
**A.** 100%

**Q.** Which Inhibition does the source give for `CCN(CCCN1CCCCC1)c1cc(C)nc(Nc2ccc(Br)cc2F)n1.O=C(O)C(F)(F)F` here?
**A.** 95%

**Q.** How did the Inhibition turn out when `Cl.N=C(N)c1cc(Cl)cc(NC(=O)Nc2cc(Cl)cc(C(=N)N)c2)c1` was run?
**A.** 92%

**Q.** `Br.CC1(C)NC(N)=NC(=N)N1OCCCOc1ccc(N)cc1` was tested. Which Inhibition did it give?
**A.** 96%

**Q.** `CC(=O)C1=NN(c2ccc(Cl)cc2)C(c2cccs2)N1c1ccccc1` (configuration not stated) was tested. Which Inhibition did it give?
**A.** 88%

**Q.** With `O=C1Nc2ccccc2/C1=N/NC(=S)N1CCOCC1` as the compound, how does the Inhibition read?
**A.** 95%

**Q.** With `O=C(O)C(F)(F)F.c1cc(CNCCc2ccncc2)cc(-c2ccc(-c3nc4ccccc4[nH]3)cc2)c1` as the compound, how does the Inhibition read?
**A.** 99%

**Q.** `CC(C)Oc1cc2c(cc1NS(=O)(=O)c1ccc(-c3ccc(Cl)cc3)cc1F)CCN(C)CC2.Cl` was tested. Which Inhibition did it give?
**A.** 88%

**Q.** Which Inhibition does the source give for `CN(C)CCN(Cc1ccc(-c2ccc(CNCCc3ccccc3)cc2)nc1)C(=O)CCC1CCCC1.O=C(O)C(F)(F)F` here?
**A.** 96%

**Q.** For `CC(=O)Nc1nc(C(=O)Nc2cccc(-c3ccc(-c4nc5cccc(C)c5[nH]4)cc3)c2)cs1`, which Inhibition is on record?
**A.** 100%

**Q.** Which Inhibition does the source give for `COc1cccc2cc(C(=O)N[C@@H](CC(C)C)C(=O)N[C@H](/C=N/NC(=O)c3ccccc3)Cc3c[nH]cn3)oc12` here?
**A.** 99%

**Q.** For `O=C(NCCCc1ccccc1)c1csc(C2CCCN(C(=O)c3ccc(O)c(-c4cccc5ccccc45)c3)C2)n1` (configuration not stated), which Inhibition is on record?
**A.** 97%

**Q.** `O=C(Nc1cc(F)cc(-c2cccnc2)c1)c1ccc2c(=O)n(Cc3ccccc3)cnc2c1` was tested. Which Inhibition did it give?
**A.** 98%

**Q.** How did the Inhibition turn out when `COc1ccc2c(=NN=Cc3cccc(Cl)c3)cc(C)[nH]c2c1` was run?
**A.** 100%

**Q.** With `O=C(NCCc1cccc(Cl)c1Cl)c1cnc(N2CCN(c3ccncc3)CC2)c(Cl)c1.O=C(O)C(F)(F)F` as the compound, how does the Inhibition read?
**A.** 100%

**Q.** `Cc1nccc2c(NC(=O)N[C@@H]3CCN(c4ncc(C(F)(F)F)cc4Br)C3)cccc12.Cl` was tested. Which Inhibition did it give?
**A.** 96%

**Q.** With `CC1(C)N=C(N)N=C(N)N1OCc1cc2ccccc2cc1CON1C(N)=NC(N)=NC1(C)C` as the compound, how does the Inhibition read?
**A.** 92%

**Q.** With `Cc1c(F)cc(C(=O)NC2CC2)cc1-c1ccc2c(cnn2S(=O)(=O)c2ccc(C#N)cc2)c1` as the compound, how does the Inhibition read?
**A.** 97%

**Q.** `Br.CC1(C)NC(N)=NC(=N)N1OCCCOc1ccccc1N` was tested. Which Inhibition did it give?
**A.** 93%

**Q.** With `Oc1ccc(Cl)cc1CN1CCCC(COC(c2ccc(F)cc2)c2ccc(F)cc2)C1` (configuration not stated) as the compound, how does the Inhibition read?
**A.** 98%
